# aSyn UTR inh: MLPCN primary screen, SNCA 5' untranslated region. hit rate 0.82% among 300,000. inhibition, % (tested at 7.5 µM). alpha-synuclein 5'UTR reporter, inhibitor activity. AID 1813; in the data active = inhibition above about 60%;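 also: H4 neuroglioblastoma cells stably carrying SNCA 5'UTR luciferase fusion; 0% = DMSO wells and 100% = positive control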
# KLF5 inh: inhibitors of KLF5 expression | DLD-1 KLF5 promoter-luciferase reporter, luminescence | inhibition, % at 5 µM | hit rate 0.23% among 290,000;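 active = inhibition above a per-plate limit of that plate's mean compound inhibition plus 3 SD, cut at about 60% in these data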;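 also: 0% = DMSO wells and 100% = LY294002 at 200 µM; higher means less KLF5 promoter-driven luciferase light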
# Jurkat NFkB inh: inhibitors of the PMA/ionomycin-induced NF-kB reporter in Jurkat cells | hit rate 0.53% among 330,000 | PMA/ionomycin-induced NF-kB luciferase reporter, luminescence | inhibition, % at 4 µM | AID 435003; in the data active = inhibition above about 50%
# Gli-Sufu antag: Gli-Sufu pathway antagonism; Sufu-KO-LIGHT fibroblasts, Gli luciferase reporter luminescence; inhibition, % at 5 µM; hit rate 0.74% among 340,000; AID 588413;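 active = inhibition above about 55%, limit read from the data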;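 also: 0% = DMSO-treated cells and 100% = wells with medium but no cells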
# Mdm2 MdmX PPI: disrupts the human Mdm2-MdmX interaction; inhibition, % at 8 µM; hit rate 3% among 330,000; SaOS-2 split-luciferase Mdm2/MdmX complementation, luminescence;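 active = inhibition of at least 50% at 8 µM in the primary screen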
# 697 NFkB inh: inhibitors of the PMA/ionomycin-induced NF-kB reporter in 697 B cells; 697 B-cell NF-kB luciferase reporter, 16 h; inhibition, % at 4 µM; hit rate 0.33% among 330,000; AID 435022; in the data active = inhibition above about 35%
# * marks the source's active call; other numbers are inactive results; . = no result given. A selection: hits, their analogues and other compounds. The true share with any hit is near 4.1%.
SMILES,aSyn UTR inh,KLF5 inh,Jurkat NFkB inh,Gli-Sufu antag,Mdm2 MdmX PPI,697 NFkB inh
CSc1cccc(NC(=S)Nc2cc(C)ccc2C)c1,-139,-33,-6,1,7,-15
O=[N+]([O-])c1cc(O)c2ncccc2c1,70*,15,-5,67*,44,-7
COc1ccc(F)cc1CN1CCN(c2ncnc3scc(-c4ccccc4)c23)CC1,98*,-9,11,14,30,1
O=C(CSc1n[nH]c(-c2ccccn2)n1)Nc1ccc(F)cc1,73*,22,-5,-5,27,1
CS(=O)(=O)N1CCN(c2ccc(NC(=O)c3ccc([N+](=O)[O-])o3)cc2)CC1,72*,-21,.,6,.,.
Nc1c(Br)cc2c([nH]c(=O)c3ccccc32)c1Br,.,.,.,25,.,.
CNc1c(NS(=O)(=O)c2ccc(C3CCCCC3)cc2)c(=O)oc2ccccc12,15,1,-7,-28,6,-5
Cc1ccc(C(=O)N/C(=C\c2ccc(-c3ccccc3[N+](=O)[O-])o2)C(=O)NCCCN2CCOCC2)cc1,71*,-28,19,4,9,5
CCN(CC(=O)Nc1cc(Cl)cc(Cl)c1)CC(=O)NC1CCS(=O)(=O)C1 (stereo not given),.,.,6,-9,-25,20
CCCCC(=O)OCC(=O)N1N=C(c2c[nH]c3ccccc23)C(O)C1c1ccc(OC)cc1 (stereo not given),-10,-12,-44,-4,23,-21
O=C(Cc1ccc([N+](=O)[O-])cc1)N/N=C/c1ccc([N+](=O)[O-])o1,89*,-26,-5,6,23,8
O=C(Cn1c2ccccc2c(=O)c2ccccc21)N/N=C/c1ccc(N2CCCC2)c([N+](=O)[O-])c1,111*,-8,.,5,.,.
Cc1ccc(C(=O)c2c3ccc([N+](=O)[O-])cc3[n+]([O-])n2CCCN)cc1,63*,.,-10,19,33,-126
COc1cccc(OCCn2cc(/C=N/NC(=O)c3ccncc3)c3ccccc32)c1,7,0,1,-8,-10,-23
COc1ccc(-c2cn3cc(C)ccc3n2)cc1F,77*,-4,-69,-52,16,-76
Cn1c(=NC(=O)c2ccco2)sc2ccccc21,-126,22,-94,-82,-80,-95
CCCC(C)NC(=O)COC(=O)c1cccc(NS(C)(=O)=O)c1 (stereo not given),1,-35,-1,-6,0,13
Cc1ccc(N=Nc2ccc(O)c3ncccc23)cc1,86*,5,.,9,.,.
CN1CCc2c(sc3c2C(=O)NC(c2cn(Cc4ccccc4)c4ccccc24)N3)C1 (stereo not given),64*,1,9,19,18,-19
C=C(C)CN=CC1(C)CCC(C)=CO1 (stereo not given),.,.,.,2,.,.
NC(=O)c1sc2nc3c(c(-c4ccc(Cl)cc4)c2c1N)CCCC3,66*,2,16,-26,36,21
c1ccc(-n2nnc3c(N4CCOCC4)ncnc32)cc1,75*,-29,-99,-36,9,-111
CC1CCCN(C2(O)C(=O)Nc3ccc([N+](=O)[O-])cc32)C1 (stereo not given),9,-17,0,2,-22,9
COc1ccc(-c2csc(NC(=S)NC(=O)/C=C/c3ccco3)n2)cc1OC,63*,-14,.,-9,.,.
COc1ccc(Nc2nc3c(C)cccc3cc2C#N)c(OC)c1,-1,-3,-1,-5,31,-3
SMILES,aSyn UTR inh,KLF5 inh,Jurkat NFkB inh,Gli-Sufu antag,Mdm2 MdmX PPI,697 NFkB inh
CCCc1nnc(NC(=O)CS(=O)(=O)c2ccc(C)cc2)s1,19,-10,-24,-4,7,9
Cc1cc(C)c(-c2csc(NC(=O)C3=COCCO3)n2)cc1C,-57,.,3,25,1,-38
NC(=O)c1c(NC(=O)c2ccc([N+](=O)[O-])o2)sc2c1CCCC2,95*,24,0,39,14,9
CCCCOc1cccc(C(=O)Nc2ccc(NC(=O)c3cccs3)cc2)c1,64*,-45,-13,-35,29,-3
Cc1ccc(N/C(N)=N/c2nc(C)cc(C)n2)cc1,-4,13,3,44,13,4
COc1ccc(NC(=S)Nc2ccc(C)c(Cl)c2)cc1OC,-62,-39,-2,2,11,1
CCOc1ccc(-c2cc(CCCC(=O)NCCc3ccccc3)no2)cc1,62*,-15,-16,12,4,33
C=CCn1c(SCC(=O)N2CCN(c3ccccc3)CC2)nc2c([nH]c3ccccc32)c1=O,53,11,0,11,48,9
COCCCn1cnnc1SC(C)C(=O)Nc1ccc(S(=O)(=O)N2CCOCC2)cc1 (stereo not given),.,.,-4,-3,12,-8
O=C(OC1CCCCC1=O)c1cc(Cl)ccc1[N+](=O)[O-] (stereo not given),-30,-11,-13,3,-5,9

# Screening data (PubChem BioAssay)
